Experimental findings from PubChem BioAssay (EPA / NIEHS) are described below.

A word on the AC50: it is the concentration giving half of the maximal activity seen.

Holding throughout (conditions): primary human B cells with PBMC
A short description of experiment [1]: BSK_BT_PBMCCytotoxicity: PBMC Cytotoxicity Assessment in the BioMAP Diversity Plus: BT Assay (AID 2284225).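 Also: PBMC viability measured by Alamar Blue dye reduction fluorescence.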 An outline of the steps: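 Viability by Alamar Blue reduction (6 h, ex/em 546/580 nm) after 90 h culture of SEB/TSST-1-activated PBMC (20 ng/mL each) given compound 1 h before activation. DMSO served as baseline for curve fitting.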
Read-out in experiment [2]: Secreted IgG (sIgG), gene 3500
The experiment in a line: BSK_BT_sIgG: BioMAP Diversity Plus: BT Assay for Secreted IgG (sIgG) Biomarker Activity (AID 2284226). An outline of the steps: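 Cells (B cells with peripheral blood mononuclear cells) are dosed, cultured 24 h, then supernatant IgG is measured by ELISA. DMSO serves as negative control; curves are fitted for signal increase.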

Read-out in experiment [3]: Interleukin 6 (IL6), IL6 (gene 3569)
The experiment in a line: BSK_BT_xIL6: BioMAP Diversity Plus: BT Assay for Interleukin 6 (IL6) Biomarker Activity (AID 2284228). An outline of the steps: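 Secreted IL-6 in the primary human B cell plus PBMC system, measured by Luminex at 24 h post-chemical, DMSO as baseline. Alamar Blue viability: 75,000 cells/well, chemical 1 h before SEB/TSST-1 (20 ng/mL each), 90 h, then 6 h dye.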

Read-out in experiment [4]: Interleukin 17A (IL17A), IL17A (gene 3605)
The experiment in a line: BSK_BT_xIL17A: BioMAP Diversity Plus: BT Assay for Interleukin 17A (IL17A) Biomarker Activity (AID 2284229). An outline of the steps: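 Luminex xMAP quantification of secreted IL-17A after 24 h chemical exposure of a primary human B cell/PBMC co-culture. Signal increases fitted relative to DMSO negative control.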

Read-out in experiment [5]: Tumor necrosis factor (Homo sapiens) (UniProt P01375)
The experiment in a line: BSK_BT_xTNFa: BioMAP Diversity Plus: BT Assay for Tumor necrosis factor alpha (TNF-alpha) Biomarker Activity (AID 2284230). The essentials:
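Read-out: Luminex xMAP quantitation of secreted TNF-alpha from a B cell/PBMC co-culture 24 h after compound addition. Signal analysed relative to DMSO vehicle, positive fitting direction.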

Molecules are shown by their SMILES. The source made the active and inactive calls. The calls were made as follows: active = hit-call score of the fitted dose curve at least 0.9, where 1 is the maximum; inactive = score below 0.9.

Tumor necrosis factor (Homo sapiens), sequence (P01375 whole entry, looked up): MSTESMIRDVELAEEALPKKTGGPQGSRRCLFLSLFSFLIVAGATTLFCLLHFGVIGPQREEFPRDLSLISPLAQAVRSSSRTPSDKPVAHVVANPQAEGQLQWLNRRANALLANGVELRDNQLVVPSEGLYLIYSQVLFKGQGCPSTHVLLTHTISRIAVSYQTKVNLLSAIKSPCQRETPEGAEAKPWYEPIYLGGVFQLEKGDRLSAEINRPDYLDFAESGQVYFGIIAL

`CC=Cc1ccc(OCC)c(O)c1`: the result in experiment [1], in experiment [3], in experiment [4] and in experiment [5] was inactive. In addition, the concentration at half-maximal activity (AC50) in experiment [2] is 12.9 µM (active).
As for `CN(C)C(=O)Nc1ccc(Oc2ccc(Cl)cc2)cc1`, the outcome in experiment [1], in experiment [3], in experiment [4] and in experiment [5] was inactive. In addition, the concentration at half-maximal activity (AC50) in experiment [2] is 20 µM (active).
Regarding `O=C1c2ccccc2C(=O)c2c(O)ccc(O)c21`, the concentration at half-maximal activity (AC50) in experiment [1] is 11 µM (active); in experiment [2] it was 0.36 µM (active); in experiment [3], 0.0172 µM (active); in experiment [5], 11 µM (active). The outcome in experiment [4] was inactive.
Consider `C=C(C)[C@H]1CC=C(C)C(=O)C1`, for which the outcome in experiment [1], in experiment [2], in experiment [3], in experiment [4] and in experiment [5] was inactive.
`CCC(C)c1cc([N+](=O)[O-])cc([N+](=O)[O-])c1OC(=O)OC(C)C` (stereo not given): the AC50 is 20 µM (active) in experiment [1]; 11.1 µM (active) in experiment [2]; 30.4 µM (active) in experiment [3]; 30.7 µM (active) in experiment [4]; 33.5 µM (active) in experiment [5].
In the case of `CC(=O)c1c(C)c([N+](=O)[O-])c(C(C)(C)C)c([N+](=O)[O-])c1C`, the outcome in experiment [1], in experiment [3], in experiment [4] and in experiment [5] was inactive. Further, the concentration at half-maximal activity (AC50) in experiment [2] is 30.5 µM (active).
As to `Clc1cc(Cl)c(-c2c(Cl)c(Cl)cc(Cl)c2Cl)cc1Cl`, the result in experiment [1], in experiment [2], in experiment [3], in experiment [4] and in experiment [5] was inactive.
Take `CSCCC=O`: the outcome in experiment [1], in experiment [2], in experiment [3], in experiment [4] and in experiment [5] was inactive.
Take `O=C1OC2(c3ccccc31)c1ccc(O)c(Br)c1Oc1c2ccc(O)c1Br`: the result in experiment [1], in experiment [2], in experiment [3], in experiment [4] and in experiment [5] was inactive.
`IC(I)I`: the result in experiment [1], in experiment [2], in experiment [3], in experiment [4] and in experiment [5] was inactive.
On to `CC1(C)C2=CCCC(C)(C)[C@]23CC[C@H]1C3`, for which the result in experiment [1], in experiment [3], in experiment [4] and in experiment [5] was inactive. In addition, the AC50 in experiment [2] was 20 µM (active).
`O=C1OC[C@H](Cc2cccc(O)c2)[C@H]1Cc1cccc(O)c1`: the outcome in experiment [1], in experiment [2], in experiment [3], in experiment [4] and in experiment [5] was inactive.
As for `CCCCOC(=O)CCCCCCCC(=O)OCCCC`, the outcome in experiment [1], in experiment [2], in experiment [3], in experiment [4] and in experiment [5] was inactive.
For the molecule `CN(C)C(=S)SC(=S)N(C)C`, the half-maximal activity concentration (AC50) in experiment [1] is 0.396 µM (active); in experiment [2] it was 0.244 µM (active); in experiment [3], 0.6 µM (active); in experiment [4], 0.367 µM (active); in experiment [5], 0.504 µM (active).
As for `c1ccc(CCc2ccccc2)cc1`, the outcome in experiment [1], in experiment [2], in experiment [3], in experiment [4] and in experiment [5] was inactive.
`C1=CC2C3C=CC(C3)C2C1` (stereo not given): the result in experiment [1], in experiment [2], in experiment [3], in experiment [4] and in experiment [5] was inactive.
As for `Cc1cc(CCC(=O)OCCOCCOCCOC(=O)CCc2cc(C)c(O)c(C(C)(C)C)c2)cc(C(C)(C)C)c1O`, the result in experiment [1], in experiment [2], in experiment [3], in experiment [4] and in experiment [5] was inactive.
For the molecule `C=C(C)C(=O)OCC(CC)(COC(=O)C(=C)C)COC(=O)C(=C)C`, the result in experiment [1] and in experiment [4] was inactive. For the same molecule, the AC50 in experiment [2] was 3.08 µM (active); in experiment [3], 19.7 µM (active); in experiment [5], 19.7 µM (active).
As to `c1ccc(Oc2ccccc2)cc1`, the result in experiment [1], in experiment [2], in experiment [3], in experiment [4] and in experiment [5] was inactive.
As for `CC(C=O)Cc1ccc(C(C)(C)C)cc1` (stereo not given), the result in experiment [1], in experiment [2], in experiment [3], in experiment [4] and in experiment [5] was inactive.
As to `CN(c1nccc(=O)[nH]1)C1CCN(c2nc3ccccc3n2Cc2ccc(F)cc2)CC1`, the result in experiment [1], in experiment [3], in experiment [4] and in experiment [5] was inactive. Also, in experiment [2], the half-maximal activity concentration (AC50) was 14.6 µM (active).
As for `COc1cc(Cl)c(OC)cc1N`, the result in experiment [1], in experiment [2], in experiment [3], in experiment [4] and in experiment [5] was inactive.
Turning to `COc1ccc(CCN2CCC(Nc3nc4ccccc4n3Cc3ccc(F)cc3)CC2)cc1`, the concentration at half-maximal activity (AC50) is 7.27 µM (active) in experiment [1]; 3.17 µM (active) in experiment [2]; 3.52 µM (active) in experiment [3]; 3.17 µM (active) in experiment [4]; 7.19 µM (active) in experiment [5].
